According to PubChem BioAssay (NCI):
Compounds without any hit were thinned out: in the full panel of roughly 83,000, 20% have a hit.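 Negative percent growth values reflect cell death: -40 means 40% of the cells present at the start died, and -100 means all died.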 Activity calls are given as the source filed them. How the source made its calls: active means growth percent below 10; inactive means the rest.

System: MDA-MB-468 breast
Test: NCI-60 one-dose screen, 48 h (100 = growth as untreated, 0 = no growth, -100 = all killed)
Conditions: 10 µM unless noted

Q: COC(=O)/C=C1/CCC2C3CCC4=CC(=O)C(Br)CC4(C)C3C(=O)CC12C (configuration not stated) was tested. Which growth did it give?
A: 13.9% (inactive)

Q: Which growth does the source give for C=C1C(=O)O[C@H]2[C@H]1CC/C(Cn1cc(-c3ccc(F)cc3)nn1)=C\CC[C@@]1(C)O[C@@H]21 here?
A: -53.1% (active)

Q: With O=C(Nc1cccc(-c2ccc(Cl)c(C(F)(F)F)c2)c1)C1CCN(Cc2cccc3cccnc23)CC1 as the molecule, how does the growth read?
A: -5.03% (active)

Q: Which growth does the source give for Cn1c2ccccc2c2c3c(c4c5ccc(Br)cc5oc4c21)C(=O)N(O)C3=O here?
A: 46.2% (inactive)

Q: How did the growth turn out when CCCCN(CCCC)CCCCCCCCC(O)c1cc2ccccc2c2ccccc12 (configuration not stated) was run?
A: 29.1% (inactive)

Q: With O=c1[nH]c(-c2ccccn2)nc2sc3c(c12)CCCCC3 as the molecule, how does the growth read?
A: 50% (inactive)

Q: How did the growth turn out when [N-]=[N+]=NCc1ncc(-c2ccc(C(F)(F)F)cc2)c(NC2CCCCCC2)n1 was run?
A: 103% [50 µM] (inactive)

Q: Which growth does the source give for CC1=C[C@@H]2c3c(c(O)c(O)c4oc5cc(O)cc(O)c5c(=O)c34)[C@@H](c3cc(O)c(O)c4oc5cc(O)cc(O)c5c(=O)c34)[C@@H]2C(C)(C)C1 here?
A: -19.5% (active)

Q: Which growth does the source give for Oc1ccc(CCl)c2cccnc12 here?
A: 86.2% (inactive)

Q: For CC#CC#Cc1cccc(=O)o1, which growth is on record?
A: 29.3% (inactive)

Q: Which growth does the source give for CC1=C2[C@@H](CC1)[C@]1(C)O[C@@](C(C)C)(C[C@H]1OC(=O)CO)[C@H]2OC(=O)CCCc1ccccc1 here?
A: 88.3% (inactive)

Q: For C[C@H]1Oc2cc(cnc2N)-c2c(nn(C)c2C#N)CN(C)C(=O)c2ccc(F)cc21, which growth is on record?
A: 98.5% (inactive)

Q: For NC1=CC(=O)C(=O)c2ccccc21, which growth is on record?
A: 86.8% (inactive)

Q: For CCCCCCCCOC(=O)c1ccccn1, which growth is on record?
A: 107% (inactive)

Q: O=C(Nc1cccc(Cl)c1)Nc1cc2ncncc2cc1OCc1cccc(F)c1 was tested. Which growth did it give?
A: -2.43% (active)

Q: How did the growth turn out when CCOC(=O)c1c(O)cc(-c2ccccc2)cc1-c1sc(N(C)Cc2ccccc2)nc1Cl was run?
A: 111% (inactive)

Q: C=CCSSc1ncnc2c1ncn2C1OC(CO)C(O)C1O (configuration not stated) was tested. Which growth did it give?
A: 7.11% (active)

Q: How did the growth turn out when C=CCn1c(SCC(=O)Nc2ccc(/C(C)=N/O)cc2)nnc1-c1cc(-c2ccc(S(N)(=O)=O)cc2)nc2ccccc12 was run?
A: 57% (inactive)

Q: N=S(=O)(NC(=O)c1ccc(Cl)cc1Cl)c1ccc(Br)s1 (configuration not stated) was tested. Which growth did it give?
A: 92.8% (inactive)

Q: CC[C@H](C)[C@H]1NC(=O)[C@@H](N[C@](C)(O)[C@@H](N)CC(C)C)[C@@H](C)OC(=O)[C@H](Cc2ccc(OC)cc2)N(C)C(=O)[C@@H]2CCCN2C(=O)[C@H](CC(C)C)NC(=O)[C@@H](C)C(=O)[C@H](C(C)C)OC(=O)C[C@@H]1O was tested. Which growth did it give?
A: -31.2% (active)

Q: For O=C(Nc1cccc(-n2ccc3c(NC(=O)c4ccccc4)nccc32)c1)c1cc(N2CCOCC2)cc(C(F)(F)F)c1, which growth is on record?
A: -32.3% (active)

Q: How did the growth turn out when CCCC[n+]1ccc(SCC(=O)n2ccc3ccccc32)c2ccccc21 was run?
A: 52.1% (inactive)

Q: How did the growth turn out when CCc1c(Nc2ccccc2C)nc(N)[nH]c1=O was run?
A: 105% (inactive)

Q: Which growth does the source give for Cc1cccc([N+](=O)[O-])c1I here?
A: 104% (inactive)

Q: How did the growth turn out when CCOC(=O)c1c(C)nc2c(c1N)/C(=C/c1ccc(OC)cc1)C(=O)N2Cc1ccc(F)cc1 was run?
A: -16.4% (active)

Q: CS(=O)(=O)c1ccc(-c2nc3ccccn3c2-c2nc3ccc([N+](=O)[O-])cc3[nH]2)cc1 was tested. Which growth did it give?
A: 104% (inactive)

Q: With CCC(C)(O)c1ccc(C)cc1 (configuration not stated) as the molecule, how does the growth read?
A: 110% (inactive)

Q: How did the growth turn out when Cc1cc2nc(C)c(C)nc2cc1C was run?
A: 112% (inactive)

Q: CC(=O)NC(C)(C)C(=O)N1CCC[C@H]1C(=O)NC(C)(C)C(=O)N[C@@H](C)C(=O)NC(C)(C)C(=O)NC(C)(C)C(=O)N[C@@H](CCC(N)=O)C(=O)NC(C)(C)C(=O)N[C@H](C(=O)NC(C)(C)C(=O)NCC(=O)N[C@@H](CC(C)C)C(=O)NC(C)(C)C(=O)N1CCC[C@H]1C(=O)N[C@H](C(=O)NC(C)(C)C(=O)NC(C)(C)C(=O)N[C@@H](CCC(N)=O)C(=O)N[C@@H](CCC(N)=O)C(=O)N[C@H](CO)Cc1ccccc1)C(C)C)C(C)C was tested. Which growth did it give?
A: -1.54% [4.25 µM] (active)

Q: With COc1cc(/C=N/NC(=O)c2ccccc2Nc2ccnc(C(F)(F)F)c2)ccc1O as the molecule, how does the growth read?
A: 80.5% (inactive)

Q: Which growth does the source give for CCCCCCCCCCCCCCCC(=O)OC[C@@]1(O)C[C@@]23CC[C@@H]4C(C)(C)CCC[C@@]4(C)[C@@H]2CC[C@H]1C3 here?
A: 103% (inactive)

Q: Which growth does the source give for COc1cc(/C=C\c2cc(/C=C\c3ccc(O)c(OC)c3)n(C(=O)Nc3ccc(C(F)(F)F)cc3)n2)ccc1O here?
A: 43.8% (inactive)
